# Assay outcomes as filed in PubChem.
# NPC1 promoter act: NPC1 promoter activation. Huh7 NPC1 promoter luciferase reporter, 24 h. Potency, µM (highest dose often 9.22 µM), hits mostly activators. 2.4% of 320,000 active; note: nearly all actives have a fitted effect of over 60% in size
#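 Cells: Huh7 expressing luciferase under the NPC1 promoter, 1500/well. Seeded 2 h, compound added, incubated 24 h at 37 °C. Luciferase reagent, 10 min ambient, then luminescence.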
# Rab9 promoter act: activators of Rab9 promoter. Huh7 Rab9 promoter-luciferase reporter, luminescence, 24 h. Potency, µM (top dose mostly 9.22 µM), hits mostly activators. 2.8% of 320,000 active. AID 485297; note: nearly all actives have a fitted effect of over 60% in size
#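 Promoter activation is measured as luciferase luminescence in Huh7 cells stably transfected with a Rab9 promoter–luciferase construct, following 24 h compound exposure at 37 °C and 10 min reagent incubation at ambient temperature.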
# ELG1 genotoxic: induces genotoxicity in HEK293T cells with luciferase-tagged ELG1. HEK293T ELG1-luciferase reporter, luminescence, 16 h. 1.3% of 330,000 active. Potency, µM (top dose mostly 46 µM), most hits filed as activators; note: nearly all actives have a fitted effect of over 60% in size
#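 Screening used a luciferase reporter fused to human ELG1 in HEK293T cells. Luminescence was read on a CCD plate imager after 16 hr exposure and 30 min ONE-Glo incubation.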
# FLuc counter: counter-screen for miR-21 project: firefly luciferase inhibitors or activators. purified FLuc, Km substrates, luminescence inhibition. P08659. 6.9% of 360,000 active. Potency, µM (top dose mostly 57.5 µM), actives largely listed as inhibitors; note: nearly all actives have a fitted effect of over 55% in size
# Target sequence (P08659 whole entry, looked up): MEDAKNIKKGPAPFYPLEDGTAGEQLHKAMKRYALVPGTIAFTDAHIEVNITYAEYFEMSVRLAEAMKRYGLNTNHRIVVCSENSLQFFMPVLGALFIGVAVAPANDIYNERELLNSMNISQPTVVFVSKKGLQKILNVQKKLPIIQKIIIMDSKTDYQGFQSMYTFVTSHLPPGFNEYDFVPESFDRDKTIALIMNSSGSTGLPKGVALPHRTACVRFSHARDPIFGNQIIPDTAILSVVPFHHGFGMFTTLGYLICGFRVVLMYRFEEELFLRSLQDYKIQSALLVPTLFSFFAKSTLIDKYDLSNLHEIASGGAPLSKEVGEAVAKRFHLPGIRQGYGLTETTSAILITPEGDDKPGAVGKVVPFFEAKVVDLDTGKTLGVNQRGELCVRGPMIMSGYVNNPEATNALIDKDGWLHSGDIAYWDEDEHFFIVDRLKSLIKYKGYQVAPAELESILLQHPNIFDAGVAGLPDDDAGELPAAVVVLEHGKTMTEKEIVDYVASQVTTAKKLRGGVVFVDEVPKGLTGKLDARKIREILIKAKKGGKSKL
#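 Purified P. pyralis luciferase, 10 nM final, with Km-level 10 uM D-luciferin and 10 uM ATP in 50 mM Tris acetate pH 7.5, 10 mM Mg acetate, 0.01% Tween-20, 0.05% BSA; 6-point qHTS titration about 60 µM downward; luminescence read.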
# Luc counter: counter-screen: inhibitors of Kinase-Glo firefly luciferase. Q27757. Kinase-Glo luciferase, ATP luminescence, 8 min. Potency, µM (doses to about 38.3 µM), actives largely listed as inhibitors. 0.28% of 200,000 active; note: nearly all actives have a fitted effect of over 60% in size
#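 Substrate mix (final 50 mM imidazole pH 7.2, 50 mM KCl, 7 mM MgCl2, 10 uM ATP, 0.01% Tween 20, 0.05% BSA) plus pin-tool compound, then Kinase-Glo detection mix; 8 min ambient, luminescence read.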
# SMN2 splice enh: enhancers of SMN2 splice variant expression; HEK293 SMN2-luciferase splicing reporter, luminescence, 30-36 h; Potency, µM (doses to about 46.1 µM), hits mostly activators; 2.8% of 210,000 active; AID 1458; note: nearly all actives have a fitted effect of over 55% in size
#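 qHTS luciferase splicing reporter: luminescence rises when SMN2 exon 7 is included in transfected HEK293 cells. Compound exposure lasted 30-36 h at 37C, with 4.5 mM final sodium butyrate as control, followed by a ONE-Glo read.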
# A number is an active result; n = inactive; u = inconclusive; x = no result given; [ ] = dose if it differs, or a comment. In the library only some 7.3% were active in any assay of this set; here they are far more common. Calls come from the whole dose curve; as a rule, active = well fitted curve in the direction sought with a large enough effect; inconclusive = small, poorly fitted or top-dose-only effect, or another doubt; inactive = no such curve, though single readings can be large; an effect the other way counts as inactive or inconclusive.
SMILES,NPC1 promoter act,Rab9 promoter act,ELG1 genotoxic,FLuc counter,Luc counter,SMN2 splice enh
Cc1cc(C)c(Cn2c(C(O)c3ccccc3)nc3ccccc32)c(C)c1 (stereo not given),x,x,x,n,x,n
CCc1ccc2oc(C(=O)Nc3nonc3C)c(C)c2c1,0.32µM,0.63µM,3.3µM,2.1µM,x,x
NC(=O)c1c(NC(=O)c2cnccn2)sc2c1CCCC2,u,2µM,u,2.69µM,n,u
FC(F)c1nc2ccccc2[nH]1,n,n,n,n,n,x
Cc1oc(-c2cc(F)ccc2F)nc1CN1CCN(c2ncnc3ccccc23)CC1,n,n,n,27µM,n,x
O=Cc1ccccc1OCCOc1ccccc1C=O,n,n,u,24µM,n,u
O=C(Nc1ccc2c(c1)CCC2)C1COc2ccccc2O1 (stereo not given),3.98µM,2.51µM,20.6µM,19µM,n,15.8µM
COc1cccc(/C=N/Nc2nnc(C)n2N)c1O,n,n,n,n,x,x
CC(Sc1nc2c(c(=O)[nH]1)CCCC2)C(=O)Nc1cc(C(F)(F)F)ccc1Cl (stereo not given),x,x,x,n,x,x
CCOC(=O)Nc1cccc(Nc2ccccc2)c1,n,n,u,u,n,n
Cc1ccc(O)c(NC(=O)c2cccc(S(=O)(=O)N3CCCCC3)c2)c1,n,n,n,n,n,4.5µM
CCOc1cnc(-c2ccc(Cl)cc2)o1,n,n,n,21.3µM,n,n
CCc1ccc(Oc2c(C(F)(F)F)oc3c(CN4CCN(C)CC4)c(O)ccc3c2=O)cc1,x,x,x,n,x,n
COc1cccc(C(=O)Nc2nnc(SCC(=O)NC3CCCC3)s2)c1,u,u,u,2.7µM,x,x
CCCc1cc(C(=O)Nc2ccc(F)c(Cl)c2)no1,n,n,u,5.4µM,x,x
Cc1nc(C)c(C(=O)Nc2nc3c(C)cccc3s2)o1,n,n,n,u,x,x
C=CCn1c(=O)c(C(=O)NC(C)c2ccccc2)c(O)c2ccccc21 (stereo not given),n,n,n,n,x,x
Cn1ccc2cc(-c3ccc4ncnc(NCc5cccc(F)c5)c4c3)ccc21,n,n,x,u,x,x
O/N=C/c1ccn(-c2ccc(Br)cc2)c1,n,n,n,24µM,n,n
Cn1c(=O)oc2cc(S(=O)(=O)NC(Cc3ccccc3)C(=O)NCc3ccccc3Cl)ccc21 (stereo not given),x,x,x,n,x,n
Cc1cc(=O)c2cc(C(=O)Nc3ccc(C)c(C)c3)ccc2[nH]1,x,x,x,n,x,x
Cc1cc(C(=O)Nc2nc(C)c(C(=O)N(C)C)s2)ccc1[N+](=O)[O-],0.35µM,0.45µM,2.6µM,4.3µM,n,1.8µM
COc1cc(OC)cc(C(=O)NNC(=S)Nc2ccccc2OC)c1,n,n,n,21µM,n,n
COc1ccc2c(c1)CC[C@@H]1[C@@H]2CC[C@]2(C)[C@@H](NCCCCCCN3C(=O)C=CC3=O)CC[C@@H]12,x,x,x,x,x,n
CCOCCCNC(=O)C1CCN(C(=O)c2cc3sccc3n2C)CC1,x,x,x,n,x,n
SMILES,NPC1 promoter act,Rab9 promoter act,ELG1 genotoxic,FLuc counter,Luc counter,SMN2 splice enh
CC1CCc2sc(C(=O)NN)cc2C1 (stereo not given),n,n,n,u,x,x
COc1cc(/C=N/NC(=S)Nc2cccc(C(=O)O)c2)cc(OC)c1OC,n,n,n,24µM,n,u
Cn1cnc(S(=O)(=O)N2CCCC(C(=O)NCc3ccccc3)C2)c1 (stereo not given),x,x,x,n,x,x
COc1ccc(OC(=O)c2cc3ccccc3o2)cc1,n,n,n,0.54µM,n,n
CCN1CCC(N(Cc2cccc(OC)c2)C(=O)Nc2cccc(C(F)(F)F)c2)CC1,x,x,x,n,x,x
CN(/N=C/C=C/c1ccccc1)c1cc(=O)n(C)c(=O)[nH]1,n,n,n,n,n,n
Cc1ccc(CONC(=O)c2ccccc2)cc1,u,u,u,15.1µM,x,x
CNc1cccc2c1C(=O)c1ccccc1C2=O,n,u,u,9.5µM,n,u
CNC(=S)NCCc1ccccc1,n,n,n,n,x,x
Cc1ccc(/C(N)=N/OC(=O)Cc2cccs2)cc1,u,u,u,9.53µM,n,n
COc1cc(NC(=O)Cn2ncc3c([nH]c4ccc(C)cc43)c2=O)cc(OC)c1OC,x,x,x,n,x,x
CC(C)Sc1nc2sc(-c3ccccc3)cc2c(=O)n1N,n,n,n,n,n,n
O=C(Nc1ccccc1)OCC1CCCN2CCCCC12 (stereo not given),n,n,n,n,n,n
Cc1cc(C(=O)CSc2nnc(C3CC3)n2C2CC2)c(C)n1C(C)C,n,n,n,12µM,x,x
COc1ccc(OC)c(C2Nc3c(C)cc(C)cc3-c3cc(C)nn32)c1 (stereo not given),x,x,x,n,x,n
CCOC(=O)c1ccc(OS(=O)(=O)c2ccccc2)c(OC)c1,2.8µM,2.8µM,u,7.6µM,n,11µM
CC(=O)Nc1sc(N/N=C/c2ccccc2)nc1-c1ccc(C)cc1,n,n,n,8.49µM,x,x
CC(/C=N/NC(=O)c1cccs1)=C\c1ccccc1,1µM,0.79µM,n,2.1µM,n,4µM
O=c1c2cc3c(cc2nc2sc(Nc4ccccc4)nn12)OCO3,x,x,x,3µM,x,n
CCOc1ccc(-c2csc(NC(=O)C3CCCO3)n2)cc1 (stereo not given),n,n,u,15µM,n,n
CC(=O)c1ccc(Nc2ccc(-c3ccccc3C)nn2)cc1,u,1.6µM,u,9.5µM,n,11µM
O=C(O)c1ccc(NC(=O)c2ccc3c(c2)C(=O)N(c2ccccc2)C3=O)cc1,n,n,n,15.1µM,x,x
O=C(CCc1nnc(-c2ccc(-c3ccccc3)cc2)o1)NCCc1ccccn1,n,n,u,19µM,n,x
O=C(CCc1ccccc1)Nc1cccc([N+](=O)[O-])c1,n,n,n,n,n,n
Cc1cccc(-c2nnc(SCC(=O)N3CCCC3)o2)c1,3.5µM,4µM,u,27µM,x,x
SMILES,NPC1 promoter act,Rab9 promoter act,ELG1 genotoxic,FLuc counter,Luc counter,SMN2 splice enh
O=C(Nc1cccnc1)c1cccs1,n,n,n,n,n,8.9µM
CC(=O)N1CCN(C(=O)c2cccc(S(=O)(=O)N3c4ccccc4CC3C)c2)CC1 (stereo not given),x,x,n,x,x,x
N#Cc1c(NC(=O)c2ccccc2)sc2c1CCCCC2,0.794µM,0.562µM,u,u,n,0.631µM
Nc1n[nH]c(N)c1N=Nc1cccc(F)c1,n,n,n,24µM,n,n
CC(C)(C)C1CCC(C(=O)Nc2nccs2)CC1 (stereo not given),u,n,n,u,x,x
COCCNC(=O)CSc1nc(-c2cc(OC)c(OC)c(OC)c2)[nH]c1-c1ccc(Cl)cc1,x,x,x,n,x,n
Cc1ccc(Cl)cc1NC(=O)N1CCC(CN2CCCCCC2)CC1,x,x,x,n,x,x
